An excerpt weighted towards active compounds, which were near 4.6% of everything screened.
NALP3 yeast inh: inhibitors of NALP3 inflammasome in yeast. Yeast reconstituted NLRP3/ASC/caspase-1, beta-gal luminescence, 24 h. inhibition, % at 10 µM. 330,000 compounds, 0.39% hits;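 active = inhibition of 50% or more; inactive = inhibition below 50%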;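 note: plate controls were induced DMSO wells for no effect and uninduced yeast grown without galactose for full effect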
SKKanGAS inh: SKKanGAS growth inhibition; S. pyogenes SKKanGAS, kanamycin growth, BacTiter-Glo, 6 h; inhibition, % at 7.5 µM; 300,000 compounds, 1.3% hits; AID 1662;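 active = mean replicate score, as percent of positive control median, at least 50; inconclusive = mean below 50 but one replicate at or above 50; inactive = mean and every replicate below 50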;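 note: strain carries kanamycin resistance gene driven by streptokinase promoter and grows in 40 µg/ml kanamycin; loss of luminescence reflects streptokinase promoter inhibition or plain growth inhibition; 0% = median of DMSO wells and 100% = positive control at its reference dose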
tim23-1 inh: inhibits growth of tim23-1 mutant yeast; S. cerevisiae tim23-1 growth, BacTiter-Glo luminescence, 24 h; inhibition, % at 20 µM; 330,000 compounds, 1.3% hits; AID 463212;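 active = growth inhibition of the mutant yeast at or above 50%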;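 note: temperature-sensitive mutant grown at 25 °C; plate controls were DMSO-treated mutant yeast for no effect and medium wells lacking yeast for full effect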
TIM10 inh: TIM10 yeast growth inhibition | S. cerevisiae TIM10 strain growth, BacTiter-Glo luminescence, 24 h | inhibition, % at 10 µM | 330,000 compounds, 1.4% hits;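 active = inhibition of 40% or more at the single tested concentration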;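 note: wild-type TIM10 isogenic control strain grown at permissive 25 °C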
PfHsp90 set2: growth inhibition of yeast expressing Plasmodium Hsp90 | S. cerevisiae expressing PfHsp90, BacTiter-Glo ATP, 48 h; yeast lacking PDR1 and PDR3 efflux regulators | inhibition, % at 9.4 µM | 310,000 compounds, 0.32% hits | AID 504621;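 active = every replicate shows inhibition above about 80%, whatever the replicate mean, limit read from the data; inconclusive = mean inhibition reaches the set limit but some replicate falls short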;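 note: 0% = DMSO neutral controls and 100% = 20 µM radicicol positive controls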
tim10-1 inh: tim10-1 yeast growth inhibition. S. cerevisiae tim10-1 ts strain growth, BacTiter-Glo, 24 h. inhibition, % at 20 µM. 330,000 compounds, 2.2% hits. AID 463190;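 active = inhibition of at least 40%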;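 note: mutant grown at 25 °C; 0% = DMSO wells with yeast and 100% = wells holding no yeast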
tim10-1 confirm: tim10-1 yeast growth inhibition, confirmed; S. cerevisiae tim10-1 ts strain growth, BacTiter-Glo, 24 h; AID 463213; 7,400 compounds, 56% hits; inhibition, % at 20 µM; shares compounds with tim10-1 inh;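 active = inhibition of yeast growth at or above a set limit in either of two repeat tests at 20 µM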;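 note: tim10-1 mutant grown at permissive 25 °C to find synthetic lethal compounds; 0% = DMSO yeast wells and 100% = medium wells without yeast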
TIM10 conf: TIM10 yeast growth inhibition, confirmed; inhibition, % at 10 µM; S. cerevisiae tim10 strain growth, BacTiter-Glo luminescence, 24 h; 4,600 compounds, 63% hits; shares compounds with TIM10 inh;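 active = inhibition of yeast growth at or above a set limit in either of two replicates at 10 µM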;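 note: this counterscreen used the strain with wild-type TIM10; 0% = yeast with DMSO and 100% = medium wells lacking yeast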
* hit, by the source's call; ? = inconclusive; · = not tested or not shown.

SMILES	NALP3 yeast inh	SKKanGAS inh	tim23-1 inh	TIM10 inh	PfHsp90 set2	tim10-1 inh	tim10-1 confirm	TIM10 conf
Cc1ccc(-n2sc3ccccc3c2=O)cc1S(=O)(=O)N1CCCCC1	9.1	90.0*	17.4	57.1*	106.4*	87.2*	89.0*	75.8*
Oc1ccc(-c2nccc(-c3ccc(Br)cc3)n2)cc1	-3.7	15.6	44.3	41.3*	-8.4	46.9*	48.5*	63.5*
CCCCCCC(=O)N(O)C1CC(=O)N(Cc2ccccc2)C1=O (configuration not stated)	13.4	·	23.9	42.6*	-16.0	44.9*	40.7*	26.6
CC(C)(C)c1nnc(NC(=O)CCS(=O)(=O)c2ccccc2)s1	13.2	3.4	15.1	15.6	6.3	-2.6	·	·
CC(C)c1nnc(SCC(=O)NC2CCCC2)n1C	6.3	13.5	11.8	-9.9	20.3	-12.7	·	·
N/C(=N\OC(=O)c1cccc(Br)c1)c1ccc(Br)cc1	16.7	4.2	12.6	4.2	-31.4	-30.9	·	·
Cc1cc(C)n(S(=O)(=O)/C=C/c2ccccc2)n1	18.0	3.8	28.3	44.1*	-8.1	49.8*	41.5*	42.0*
O/N=C/c1cc(Cl)ccc1OCc1cccc2ccccc12	17.7	79.5*	47.9	44.0*	·	63.5*	23.6	49.6*
O=C(/C=C/c1cn(-c2ccccc2)nc1-c1cccnc1)c1ccco1	11.8	-10.1	41.5	47.9*	·	57.2*	47.9*	41.2*
Cc1ccc(-c2csc(-c3c[nH]c4ccccc34)n2)c(C)c1	28.6	92.1*	40.7	42.8*	-23.2	41.3*	38.7*	47.6*
Cc1nc2c3cc(F)ccc3n(CCN3CCCCC3)c2s1	-12.0	-0.9	9.2	17.5	·	17.1	·	·
Cc1cccc(C(=O)Nc2cccc(Br)c2)c1[N+](=O)[O-]	0.6	-4.4	43.4	64.9*	-19.1	57.7*	54.0*	50.5*
COc1ccccc1N1CCN(Cc2ccc(O)c3ncccc23)CC1	46.1	42.7	31.3	49.7*	-26.2	41.7*	23.1	35.2*
N#C/C(C(=O)Nc1ccc(Cl)cc1)=C(/S)Nc1ccccc1	20.2	26.1	16.6	45.1*	72.7	68.7*	59.7*	56.3*
COC(=O)C1CCN(C(=O)c2sc3nc(-c4ccc(F)cc4)cn3c2C)CC1	3.6	·	39.8	54.9*	4.5	69.7*	64.1*	34.6*
O=C(NCCc1ccccc1)C(=O)NCC1CCNCC1	-0.4	-13.6	16.7	-0.5	·	0.7	·	·
COc1ccc(NC(=O)N2CCCC(c3nc(-c4ccc(OC)cc4)no3)C2)cc1 (configuration not stated)	19.1	-23.8	29.0	-4.6	6.7	21.6	·	·
CCn1cc(CCC(=O)NCCN2CCOCC2)c2ccccc21	12.4	0.3	17.5	-1.8	-17.8	6.5	·	·
COc1ccccc1C(=O)NC1CC(C)(C)NC(C)(C)C1	5.4	-4.4	10.5	3.9	8.2	1.3	·	·
CCOC(=O)c1ccc(NC(=O)CC2C(=O)OCCN2CC)cc1 (configuration not stated)	12.9	0.1	36.9	43.7*	108.5*	68.4*	58.8*	57.9*
CCN1CCN(C2=C(NS(=O)(=O)c3ccccc3)C(=O)c3ccccc3C2=O)CC1	26.3	3.1	9.4	15.0	7.4	3.8	·	·
Cc1nn(Cc2noc(C(=O)NCc3ccccn3)n2)c(C)c1Br	9.1	3.7	14.6	-4.9	8.1	22.5	·	·
Cc1ccc(-c2nnc(Sc3nc4ccccc4o3)c3ccccc23)cc1	28.9	6.1	49.1	48.0*	10.5	46.3*	29.9*	37.8*
Cc1ccc2nc(NC(=O)c3ccc(Cn4cc(Cl)cn4)o3)sc2c1	13.2	39.4	35.7	50.5*	-0.3	46.0*	21.6	33.3*
Cc1cc(C)c2c(=O)n(CC(=O)Nc3ccc(Cl)cc3)sc2n1	21.5	-1.6	18.0	85.7*	1.0	90.7*	92.8*	95.5*
SMILES	NALP3 yeast inh	SKKanGAS inh	tim23-1 inh	TIM10 inh	PfHsp90 set2	tim10-1 inh	tim10-1 confirm	TIM10 conf
CCCCCC(=O)NC(=S)Nc1ccc(Cl)cn1	2.8	-6.2	40.1	44.0*	-2.5	46.5*	28.4*	6.1
CCOc1ccc(N2C(=O)CCC2=O)cc1	-2.8	3.6	4.4	0.9	·	4.8	·	·
CC(C)(C)c1cc(C(=O)N/N=C/c2ccc(F)cc2)n(-c2ccccc2)n1	0.9	0.9	45.6	44.6*	22.7	50.8*	34.2*	23.9
FC(F)(F)c1cccc(Cc2noc(CN3CCC(c4ccncc4)CC3)n2)c1	10.2	-1.1	44.8	42.1*	-5.2	44.2*	41.5*	43.3*
COc1cccc(N2CCN(CC(=O)Nc3nc4c(s3)CC(C)CC4)CC2)c1 (configuration not stated)	8.1	3.9	37.0	40.4*	14.7	40.2*	20.5	29.0
CCOC(=O)N1CCC(n2c(SCC(=O)N3CCCC3)nc3ccccc3c2=O)CC1	-1.3	5.2	6.6	11.2	·	24.6	·	·
O=C1/C(=C/c2cccnc2)SC(=S)N1CC1CCCO1 (configuration not stated)	23.8	-2.6	41.6	28.4	-23.3	18.8	·	·
CC1CCN(CC(CS(=O)(=O)c2ccc([N+](=O)[O-])cc2)N2CCC(C)CC2)CC1 (configuration not stated)	24.3	8.2	43.5	60.2*	14.9	44.8*	48.8*	48.5*
CCCCN(C)CCNC(=O)c1cc2cc3ccc(OC)cc3nc2o1	21.4	2.9	37.6	56.7*	2.3	49.0*	29.2*	46.5*
Cc1nc2ccccc2n1/N=C/c1ccc([N+](=O)[O-])o1	3.6	6.5	27.4	78.1*	-64.4	73.6*	71.7*	88.4*
C[N+](C)(C)C(Cc1c[nH]c2ccccc12)C(=O)[O-] (configuration not stated)	7.0	1.4	-5.5	-3.7	·	-1.3	·	·
O=C(NC(=S)Nc1ccccc1[N+](=O)[O-])c1ccccc1	29.1	-0.3	28.9	13.5	-5.1	38.4	·	·
O=[N+]([O-])CC(c1ccc(F)cc1)c1c[nH]c2ccccc12 (configuration not stated)	-7.6	3.0	43.9	43.5*	-75.0	50.9*	66.3*	59.5*
Nc1cc(N)nc(SCC(=O)NCc2ccc3c(c2)OCO3)n1	-7.1	·	-6.9	-10.4	4.1	-0.1	·	·
O=C(Nc1nncs1)C12CC3CC(CC(Cl)(C3)C1)C2	·	-2.2	·	·	-8.9	·	·	·
Cc1ccc(OCC(=O)NC2CCS(=O)(=O)C2)c([N+](=O)[O-])n1 (configuration not stated)	14.1	-5.2	-7.1	-6.4	-11.7	-0.4	·	·
CCOC(=O)c1cc(-c2ccc(F)cc2)n(CCC(=O)NC2CCN(Cc3ccccc3)CC2)c1C	22.0	-19.5	9.3	4.0	8.7	-3.8	·	·
Cc1nnc(Nc2ccccn2)c2ccccc12	32.4	-15.3	46.4	84.7*	-20.1	66.3*	70.5*	82.6*
